Data from ChEMBL document CHEMBL4513216, “Probing the Open Global Health Chemical Diversity Library for Multistage-Active Starting Points for Next-Generation Antimalarials” (ACS Infect Dis, 2020).
Screen size: about 69,000 compounds; about 8,600 (12%) showed an effect of 50% or more. The list comes from a sample in which strong results are over-represented; it also holds similar structures and randomly drawn compounds.

The compounds below were run on Plasmodium berghei (assay: Screen against P. berghei liver stage (PbLuc), transformed with Luciferase, at 10uM). Conditions: tested at 10 uM.
Format: functional, HepG2
`COCCN1CCC(CN(CC2CCCO2)C(=O)COC)CC1` (stereo not given) was tested, and the INHIBITION was 26.8%.
With `CCN(Cc1nc2c(cnn2C)c(=O)[nH]1)c1cccc(C)c1` the INHIBITION was 11.2%.
Work on `Cc1ccc2c(c1)C(=O)NCC1(CCN(Cc3ccccc3)CC1)O2` yielded an INHIBITION of -6.92%.
`COCC1c2nnn(CC3CC3)c2CCN1C(=O)c1cccn1C` (stereo not given) showed an INHIBITION of -56.2%.
Compound `Cc1ccc(C(=O)NCCCN(C)S(C)(=O)=O)cc1-n1cccc1` has an INHIBITION of 12.9%.
`CCc1nc(C2CCCN2C(=O)c2cnc[nH]2)no1` (stereo not given) showed an INHIBITION of 37.9%.
`CO[C@@H]1CCN(c2ncc(F)cn2)[C@@H]2CN(CC3CC3)C[C@@H]21` gave an INHIBITION of 60.3%.
Compound `Cc1ccn(CC(=O)Nc2cc(-c3ccncc3)[nH]n2)n1` has an INHIBITION of 39.6%.
`CN1CC2(CCN(Cc3cccnc3)CC2)c2cccc(F)c21` showed an INHIBITION of -16.9%.
For `c1cnc(-c2noc(C3CN(Cc4ccc5c(c4)CCO5)C3)n2)nc1`, the INHIBITION was 27.5%.
In the case of `Cc1n[nH]c(C2CN(C(=O)c3cc(Cl)c[nH]3)CCO2)n1` (stereo not given), the INHIBITION is reported as 31.6%.
`Cc1n[nH]c(C)c1CCCN(C)Cc1c[nH]nc1-c1ccc(F)cc1` was tested, and the INHIBITION was 40.2%.
In the case of `Cc1cnc(N2C(=O)CSC2c2ccc(F)cc2)s1` (stereo not given), the INHIBITION is reported as 44.8%.
Work on `CN1CCN(CC2CC2)C(=O)C12CCN(C(=O)c1ccnnc1)CC2` yielded an INHIBITION of 5.63%.
For `O=C(Cc1ccccc1)N1CCn2cc(Cn3cncn3)nc2C1`, the INHIBITION was -28.7%.
`Cc1cnn(C2CCCN(C(=O)CCCn3ccnc3C)C2)c1` (stereo not given) was tested, and the INHIBITION was 9.54%.
Compound `CCc1cc(CNC(=O)Nc2cc(F)ccc2N2CCCCC2)on1` has an INHIBITION of 26.6%.
`CN1CCCC(Cc2cc(N(C)C)ncn2)C1` (stereo not given) showed an INHIBITION of 38.7%.
`NC(=O)c1cncc(Oc2cccc(CN3CCCC3)c2Cl)n1` was tested, and the INHIBITION was 24.4%.
Compound `CC(C)[C@H]1CN(C2Cc3ccccc3C2)C[C@@H]1NS(C)(=O)=O` has an INHIBITION of 55%.
`CCNC(c1cccnc1)c1ccc(F)cc1F` (stereo not given) showed an INHIBITION of 30.6%.
`CCS(=O)(=O)NC[C@]12COC[C@H]1CN(Cc1cc(C)on1)C2` gave an INHIBITION of 18.8%.
`Cc1nn(C)c(N2CCCN(C)CC2)c1CNC(=O)C(C)(C)C` showed an INHIBITION of -49.5%.
`O=C(Nc1ccccc1C(=O)NCCCN1CCOCC1)c1ccco1` showed an INHIBITION of 51%.
`CC(C)(C)c1ccc(C2(C(=O)NCCCS(C)(=O)=O)CC2)cc1` was tested, and the INHIBITION was 43.5%.
`CC(C)n1cc(CN2CCCN(C(=O)C3CCCN3C)CC2)cn1` (stereo not given) showed an INHIBITION of 26.4%.
`Cc1nccn1CCCNc1ccc(Cl)c(C#N)n1` was tested, and the INHIBITION was -9.39%.
Compound `Cc1nc(N(C)C)nc(C)c1NS(=O)(=O)c1ccc(OC(F)(F)F)cc1` has an INHIBITION of -2.09%.
With `Cc1cncc(CN2C[C@@H](O)[C@H](Oc3ccccc3)C2)c1` the INHIBITION was 51.5%.
Compound `CN(C)c1cc(CNC(=O)c2ccc(F)cc2)ccn1` has an INHIBITION of -7.35%.
Compound `Cc1cccc(CN2C(=O)CO[C@@H]3CN(Cc4cnn(C)c4)C[C@H]32)c1` has an INHIBITION of 45.2%.
For `CC(=O)N(Cc1ccc(NCc2cnn(C(C)(C)C)c2)cc1)C(C)C`, the INHIBITION was 38.5%.
`CCCc1cc(CNC2CCN(c3cc(C)nc(N)n3)CC2)on1` gave an INHIBITION of 71.1%.
`CCn1cc(CN2C[C@@H]3CCCN3C[C@H]2CCSC)cn1` was tested, and the INHIBITION was 35.2%.
With `CC(CN1CCOCC1)NC(=O)N1CCN(S(C)(=O)=O)CC1` (stereo not given) the INHIBITION was -34.4%.
`CC1CC(=O)c2cnc3nc(N4CCOCC4)[nH]c(=O)c3c2C1` (stereo not given) showed an INHIBITION of 22%.
`CN(Cc1ccncc1)Cc1nccn1Cc1ccccc1` gave an INHIBITION of -46.4%.
`O=C(c1ccncc1)N1CCC2(CC1)CCN(Cc1ccccn1)C2=O` gave an INHIBITION of 14.6%.
For `CCc1nc(C)cc(N2CCN(C(=O)[C@@H]3C[C@H]4C=C[C@@H]3C4)CC2)n1`, the INHIBITION was -2.09%.
`Cn1ncc2c1C(COCC1CC1)CN(Cc1ccc(F)cc1)C2` (stereo not given) was tested, and the INHIBITION was -5.69%.
`CCCc1ccc(C(=O)N2CCc3c(nc(N(C)C)[nH]c3=O)C2)cc1` gave an INHIBITION of 23.3%.
`COc1c(CNC2(c3noc(C)n3)CCC2)c(C)nn1C` gave an INHIBITION of -81.2%.
`O=C(c1cnccn1)N1CCC2(CCN(Cc3ccsc3)CC2)CC1` gave an INHIBITION of 16.4%.
In the case of `O=C1NCC2(CCN(C(=O)c3ccc4c(c3)CCCO4)CC2)O1`, the INHIBITION is reported as 70.4%.
In the case of `Cc1ccc(CN2CCc3ncnc(-c4ccncc4)c3CC2)o1`, the INHIBITION is reported as -4.32%.
`c1ccc2c(c1)CN(c1ncnc3c1CCNC3)CCO2` was tested, and the INHIBITION was 25.9%.
Compound `COc1cccc(S(=O)(=O)CCN2CCC3(CC2)OCCO3)c1` has an INHIBITION of 60%.
`Cc1cccc(COc2ccc(C(C)NC(=O)CNC(N)=O)cc2)c1` (stereo not given) gave an INHIBITION of 40.7%.
`CCOc1ccc(-c2c(-c3ccccc3)ncn2C2CCNC2)cn1` (stereo not given) was tested, and the INHIBITION was 24.8%.
`Cc1ncsc1C(=O)OCCN1CCCc2ccccc21` showed an INHIBITION of 41.3%.
In the case of `CC1N(c2cnn(C)c2)C(=O)COC12CCN(c1ncccn1)CC2` (stereo not given), the INHIBITION is reported as 58.3%.
Work on `Cc1cc(C)n(CC2CN(Cc3nc(C)c(C)o3)CCO2)n1` (stereo not given) yielded an INHIBITION of -47.6%.
Compound `O=C(NCCc1c[nH]cn1)c1n[nH]c2c1CCC2` has an INHIBITION of -11.1%.
With `CCSCCC(C)N(C)C(=O)c1cc(C)on1` (stereo not given) the INHIBITION was -93.6%.
`CN(C)c1nccc(N2CCO[C@H]3CN(Cc4nccn4C)C[C@H]32)n1` showed an INHIBITION of 80.2%.
Compound `COc1cccc(C(=O)N(C)C(C)c2c(C)n[nH]c2C)c1OC` (stereo not given) has an INHIBITION of 12.6%.
With `COCCNC(=O)c1ccc2ccc(N(C)CC3CC3)n2c1` the INHIBITION was 26%.
With `O=S(=O)(c1cccnc1)N1C[C@@H]2COC[C@]2(COCC2CC2)C1` the INHIBITION was 65.1%.
With `COc1ccc(OC)c(C2CCN(C3CCOCC3)C2)c1` (stereo not given) the INHIBITION was -68.6%.
`Clc1ccc(-c2ccc(C3CNCCO3)nc2)cc1` (stereo not given) showed an INHIBITION of 94.6%.
`COc1cccc(C2SCC(=O)Nc3ccsc32)c1` (stereo not given) was tested, and the INHIBITION was 3.68%.
Compound `CCOc1ncccc1NC(=O)N1CCN(c2ccc(O)cc2)CC1` has an INHIBITION of -5.845%.
With `O=C(NCC1CC1)[C@@H]1CCO[C@@H]2CCN(CCc3ccccc3)C[C@H]21` the INHIBITION was 47.1%.
`O=C1COC2(CCN(Cc3cccnc3)CC2)CN1` showed an INHIBITION of 18.2%.
`Cc1cc(-c2cnc(NC3CCCC3)nc2-c2ccoc2)on1` was tested, and the INHIBITION was 41.2%.
In the case of `COC1COC2(CCN(Cc3ccc4ccccc4n3)CC2)C1` (stereo not given), the INHIBITION is reported as 57.4%.
With `Cc1ccccc1CNC(=O)Cn1nc(-c2ccc(F)cc2)oc1=O` the INHIBITION was 50.15%.
`CCc1cnc(C)nc1NCc1cnc2c(c1)CCC2` was tested, and the INHIBITION was 46.4%.
Work on `CCN(CC)c1ccc(CNS(=O)(=O)C2CCOCC2)cc1F` yielded an INHIBITION of 62.9%.
In the case of `COCCN1CCCN(C(=O)c2scnc2C)CC1`, the INHIBITION is reported as -2.03%.
